Assay outcomes: PubChem, National Center for Advancing Translational Sciences (NCATS)
ALDH1A1 block = ALDH1A1 (human) enzyme inhibition; P00352; Purified ALDH1A1, NADH fluorescence, propionaldehyde substrate; Potency, µM (doses to about 75.3 µM), hits mostly inhibitors; 220,000 compounds, 7.3% hits; AID 1030
Target sequence (P00352 whole entry, looked up): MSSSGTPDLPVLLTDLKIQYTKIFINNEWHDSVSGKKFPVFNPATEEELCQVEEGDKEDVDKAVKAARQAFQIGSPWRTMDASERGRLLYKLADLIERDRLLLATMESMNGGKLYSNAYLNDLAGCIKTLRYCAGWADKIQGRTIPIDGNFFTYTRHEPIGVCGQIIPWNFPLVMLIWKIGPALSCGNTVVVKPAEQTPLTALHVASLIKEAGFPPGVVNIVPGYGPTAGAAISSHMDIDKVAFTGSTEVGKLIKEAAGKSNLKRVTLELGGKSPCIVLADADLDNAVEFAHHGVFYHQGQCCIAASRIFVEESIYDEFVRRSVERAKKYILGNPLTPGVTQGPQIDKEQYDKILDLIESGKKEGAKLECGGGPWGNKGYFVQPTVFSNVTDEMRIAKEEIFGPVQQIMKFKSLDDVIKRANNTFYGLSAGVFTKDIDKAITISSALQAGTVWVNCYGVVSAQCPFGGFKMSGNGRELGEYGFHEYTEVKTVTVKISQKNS
HPGD inh = blocks human HPGD enzyme activity | purified HPGD, NADH fluorescence kinetic, PGE2 substrate | Potency, µM, hits mostly inhibitors | 150,000 compounds, 4.3% hits | AID 894
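20 nM HPGD preincubated 15 min at room temperature with compound in 50 mM Tris-HCl pH 8, 0.01% Tween 20. Started with 1 mM NAD+ and 30 uM prostaglandin E2; NADH fluorescence (360/450 nm) read 5 times over 30-s intervals, last minus first.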
KinaseGlo FLuc = blocks Kinase-Glo luciferase, a counter-screen artifact; Kinase-Glo luciferase, ATP luminescence, 8 min; Q27757; AID 1379; 200,000 compounds, 0.28% hits; Potency, µM (top dose mostly 38.3 µM), hits mostly inhibitors; active = well fitted inhibition curve with a large enough effect; inconclusive = small, poorly fitted or top-dose-only effect; also: nearly all actives have a fitted effect of over 60% in size
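Compound is pinned into ATP-containing buffer (10 uM ATP, imidazole pH 7.2, 7 mM MgCl2). Kinase-Glo luciferase reagent is then added. Light output is recorded following an 8-min room-temperature incubation.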
PNC assembly inh = perinucleolar compartment assembly inhibition; PC3M PTB-GFP, PNC prevalence imaging, 16 h; active compounds read low; activity change (PNC), negative = inhibition, % at 10 µM; 140,000 compounds, 3.1% hits; AID 2417;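 active = readout at or below -70, meaning at least 70% loss of cells showing the perinucleolar compartment, a nuclear body marking cancer cells; inconclusive = readout between -30 and a set limit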
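PC3M cells stably expressing PTB-GFP, 750–1000 cells/well, treated 16 h at 37 °C with compound (23 nl of library stock), in duplicate. After paraformaldehyde fixation and Hoechst stain, imaged at 20x; PNC prevalence scored by image analysis.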
Lamin A splicing = LMNA splicing modulation. 200,000 compounds, 0.01% hits. Potency, µM (series often up to 46.1 µM), usual class: inhibitors. HeLa LMNA splicing GFP/RFP minigene ratio, 48 h; active = well fitted inhibition curve with a large enough effect in the signal ratio, with a control signal flat, not every such curve was filed as active; inconclusive = small, poorly fitted or top-dose-only effect, or effect the other way, or a change in a side signal; the % refers to the signal ratio
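S3 HeLa stable clones carrying a lamin A-EGFP splicing minigene plus DsRed2 were seeded at 600 cells/well in Opti-MEM with 2% FBS, pin-dosed and incubated 48 h at 37°C. Acumen cytometry (488 nm) gave the GFP/RFP total-intensity ratio.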
A number is an active result; [ ] = remark or other dose. A selection: hits, their analogues and other compounds. The true share with any hit is near 10%. Unless noted, calls follow the shape of the dose curve; as a rule, active = well fitted inhibition curve with a large enough effect (not every such curve was filed as active); inconclusive = small, poorly fitted or top-dose-only effect, or another doubt; inactive = no such curve, though single readings can be large or run the other way.

For COC(=O)c1ccc(C2NC(=O)c3c(sc(C)c3C)N2)cc1 (stereo not drawn) the results were ALDH1A1 block 24µM.
Screening Cc1cc(Nc2ccccc2F)n2nc(C)nc2n1 returned ALDH1A1 block inactive, HPGD inh inactive, KinaseGlo FLuc inactive, PNC assembly inh inactive and Lamin A splicing inactive.
`O=C1C2CC=C(Cl)CC2C(=O)N1CCCCCCN1C(=O)C2CC=C(Cl)CC2C1=O` (stereo not drawn) gave ALDH1A1 block 22µM, HPGD inh 16µM, KinaseGlo FLuc inactive, PNC assembly inh inconclusive and Lamin A splicing inactive.
Screening CC1CCCC(C)N1C(=O)c1cc(-c2ccc(Cl)c(Cl)c2)on1 (stereo not drawn) returned ALDH1A1 block inactive, HPGD inh 17.8µM, KinaseGlo FLuc inactive, PNC assembly inh inactive and Lamin A splicing inactive.
Screening COc1ccc(-n2c(SCC(=O)NCc3ccco3)nc3c([nH]c4ccccc43)c2=O)cc1 returned ALDH1A1 block inactive, HPGD inh inactive, KinaseGlo FLuc inactive, PNC assembly inh -108 and Lamin A splicing inactive.
`COc1cc(CSc2ncc(CO)n2Cc2ccc(C)cc2)cc(OC)c1` gave Lamin A splicing inactive.
`CCC(CC)C(=O)Nc1cc([N+](=O)[O-])ccc1F` gave ALDH1A1 block inactive, HPGD inh inactive, KinaseGlo FLuc inactive, PNC assembly inh inactive and Lamin A splicing inactive.
COc1ccc(/C=C2\SC(=S)NC2=O)cc1OS(=O)(=O)c1ccc(NC(C)=O)cc1 was read as ALDH1A1 block 0.71µM and KinaseGlo FLuc inactive.
For COc1cc(NS(=O)(=O)c2ccc(NC(=S)NC(=O)c3cccs3)cc2)nc(OC)n1 the results were ALDH1A1 block inconclusive, HPGD inh inactive, KinaseGlo FLuc inactive, PNC assembly inh inconclusive and Lamin A splicing inactive.
Screening CS(=O)(=O)N(CC(=O)Nc1ccc2c(c1)OCO2)c1ccc2c(c1)OCO2 returned ALDH1A1 block inactive, HPGD inh inactive, KinaseGlo FLuc inactive, PNC assembly inh inactive and Lamin A splicing inactive.
Screening COc1ccc(C)cc1NC(=O)C(OC(=O)C1CC1)c1ccccc1 (stereo not drawn) returned ALDH1A1 block 4µM, KinaseGlo FLuc inactive and Lamin A splicing inactive.
`CC(C)CC(=O)NC(=S)Nc1ccc(NC(=O)c2cccs2)cc1` gave ALDH1A1 block inconclusive, HPGD inh 7.9µM, KinaseGlo FLuc inactive, PNC assembly inh inactive and Lamin A splicing inactive.
Screening CCC(C(=O)Nc1nc(C)c(C(=O)OC)s1)c1ccccc1 (stereo not drawn) returned ALDH1A1 block inactive, KinaseGlo FLuc inactive and Lamin A splicing inactive.
Cc1cc(-c2n[nH]c(=S)n2/N=C/c2ccc(Br)s2)n[nH]1 was read as ALDH1A1 block inactive, HPGD inh 13µM, KinaseGlo FLuc inactive, PNC assembly inh inactive and Lamin A splicing inactive.
`O=C(NC(Cc1c[nH]c2ccccc12)c1nnc2n1CCCCC2)c1ccccc1Cl` (stereo not drawn) gave ALDH1A1 block inactive, HPGD inh 25.1µM, KinaseGlo FLuc inactive, PNC assembly inh inactive and Lamin A splicing inactive.
`C/C(=N/NC(=O)c1ccncc1)c1ccccc1Cl` gave ALDH1A1 block inactive[13.5 µM], HPGD inh inactive and KinaseGlo FLuc inactive[7.66 µM].
`Cn1c(-c2ccc(C(C)(C)C)cc2)n[nH]c1=S` gave ALDH1A1 block 32µM, HPGD inh inconclusive, KinaseGlo FLuc inactive, PNC assembly inh inactive and Lamin A splicing inactive.
`COc1c(O)cc2c(c1O)[C@@H]1O[C@@H](CO)[C@@H](O)[C@@H](O)[C@@H]1OC2=O` gave ALDH1A1 block inactive, HPGD inh inactive, KinaseGlo FLuc inactive and Lamin A splicing inconclusive.
CC1=CC(=O)[C@@H]2C[C@H]1C2(C)C was read as ALDH1A1 block inactive, HPGD inh inactive and KinaseGlo FLuc inactive.
Screening COC(=O)[C@@H]1CCCN1C(=O)CCc1nnc(CCc2c[nH]c3ccccc23)o1 returned ALDH1A1 block inactive and KinaseGlo FLuc inactive.
For O=c1c2cc(NC(=S)N3CCCCC3)ccc2nc2n1CCCCC2 the results were ALDH1A1 block inconclusive and KinaseGlo FLuc inactive.
Screening CCCn1c(C)nc2c(NC3CCN(Cc4ccccc4)C3)nc(C)nc21 (stereo not drawn) returned ALDH1A1 block inactive, HPGD inh inactive and KinaseGlo FLuc inactive.
